Assay results from the supplement of paper PMC3334620.
Over roughly 33,000 sequences, “E-score (-0.5 to 0.5)” has its median near -0.035; the highest 2% begin near 0.34. Only a selection was taken, and the highest values are over-represented in it overall.

molecular target: T1, Mot3 (UniProt P54785); experiment: PBM E-score (8-mer binding enrichment) (E-score (-0.5 to 0.5)); higher = stronger / more preferred TF binding; settings: protein concentration: 200 nM; construct: GST-full length
T1 sequence: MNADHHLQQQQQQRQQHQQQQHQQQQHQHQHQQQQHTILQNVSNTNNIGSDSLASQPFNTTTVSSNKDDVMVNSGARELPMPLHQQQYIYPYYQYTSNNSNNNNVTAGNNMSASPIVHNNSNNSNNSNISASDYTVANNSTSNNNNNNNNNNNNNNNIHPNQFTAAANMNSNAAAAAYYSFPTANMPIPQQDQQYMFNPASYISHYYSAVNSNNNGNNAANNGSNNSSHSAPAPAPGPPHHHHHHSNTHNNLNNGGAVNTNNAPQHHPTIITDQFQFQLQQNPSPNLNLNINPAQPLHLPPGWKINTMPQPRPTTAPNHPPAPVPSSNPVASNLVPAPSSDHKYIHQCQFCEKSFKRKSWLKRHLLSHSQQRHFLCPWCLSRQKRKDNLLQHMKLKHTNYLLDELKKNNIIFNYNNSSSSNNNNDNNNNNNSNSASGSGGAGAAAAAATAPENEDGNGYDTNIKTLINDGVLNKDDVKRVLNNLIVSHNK
How it was run: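 PURExpress in vitro transcription/translation supplied GST-tagged yeast transcription factors, either full-length or DNA-binding domain. Applied at about 100-200 nM to universal all-10-mer Agilent arrays double-stranded by primer extension, the bound protein was detected with fluorescent anti-GST. E-scores, modified Wilcoxon-Mann-Whitney statistics, were given by the Universal PBM Analysis Suite to ungapped eight-base words pooled with their reverse complements after masliner normalisation.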

Sequence | PBM E-score
GGACGCTA | -0.206
AGGCAAAA | 0.467
AATTTACA | 0.382
CGGGCAAA | 0.0704
CGCATGTA | 0.356
ACAGGTAG | -0.0129
CTTGCATC | -0.16
CGCTGTGC | -0.0145
AGGTACCC | 0.361
AACCAGCT | 0.0762
CGCGCGTC | 0.0273
GAACACGA | 0.187
GTATGCTA | -0.0526
ATCCGGTG | 0.0537
CTCTGTGC | 0.00777
AATGCCCG | -0.316
CAATGTAC | 0.184
GGACAGCA | -0.224
AACGTGCC | 0.397
CACACGTA | 0.208
GATGCTAC | -0.122
GCTGTAAA | 0.25
TGGCAAAA | 0.0985
AACAGAAT | 0.0192

Sequence | PBM E-score
AGGCAAGA | 0.477
ATGTATTC | 0.363
ACGAGAAC | 0.0296
ATGTCCTA | -0.0455
CGGCACTC | -0.251
GGTGCCGA | 0.0164
CCTGTCGC | -0.046
TACATGCA | 0.361
AGTAGAAG | 0.0882
TATCGGCA | -0.0281
GGTGCCTA | 0.492
CATAGGCA | 0.476
CGCTCAAG | -0.0197
AATGCCTC | -0.0227
TATTTACA | 0.386
GGGGTCTA | -0.0481
AGTGTACA | 0.273
AGGAACGA | 0.44
TTAAGTAA | 0.0348
AACACGTA | 0.32
ACCATGTG | 0.0765
AAGGCAAT | 0.479
TATTTAGA | 0.184
AAAGTGGG | -0.0287

Sequence | PBM E-score
ATGTACAC | 0.338
ACACGTTG | 0.305
ATAACAGG | 0.229
CCGTTTCA | -0.123
ACCTGAAG | -0.135
CCGTGTCG | 0.126
AGTTATAA | 0.163
CGGCAACC | -0.0847
CTCTACAC | 0.223
AGGTCGAA | 0.00993
CCTCTTCA | -0.171
ACGAACAG | -0.0228
ATGGGGAG | -0.135
ACAAAGGC | 0.36
AGTGAGCC | -0.0781
ATAACACA | 0.332
TATGCGAA | -0.0122
GCGTAATA | 0.308
ATTACACG | 0.435
AGACAGAT | -0.0373
CCCCATAC | 0.00082
AGTTTTCA | -0.204
CCATCTAG | -0.0951
ACGTCTCT | 0.0141

Sequence | PBM E-score
AAGACCGC | -0.139
GCATGATA | 0.0933
ATTCCATG | 0.0576
CAAGGTAA | 0.258
TAGTGGAA | -0.00095
CCCTGCGA | -0.212
AAGTAAAG | 0.131
TTAGGAAA | 0.351
CTGCCTCC | -0.215
CATGTAAC | 0.382
AAGTACCT | 0.338
AGATACCT | -0.096
GTGAGGAA | -0.106
CGTAGGAG | -0.0892
CTTTCCCA | -0.0799
GGATTACA | 0.371
AAGCACGG | 0.0983
ACATGACT | 0.211
AAATTACA | 0.365
CATGTTAG | 0.332
ACCGAATC | -0.00094
ACACGCTC | 0.305
